Source: PubChem (National Center for Advancing Translational Sciences (NCATS))
IL-1B inflam inh: inhibitors of inflammasome signaling (IL-1 beta secretion). THP-1 LPS/ATP IL-1B secretion, AlphaLISA, 16 h; hits give low values. activity change, % at 57.5 µM. 360,000 tested, 4.7% active. AID 743279; in the data active = activity change below about -50%; inconclusive = mostly about -30% to -49%
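Secreted IL-1B measured by AlphaLISA bead assay after 16 h compound exposure of THP-1 cells; compounds (final up to 57.5 uM) added 1 h before LPS (250 ng/mL) and ATP (1.25 mM) stimulation; lower signal means less secretion.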
TDP1 cell noCPT: qHTS for Inhibitors of human tyrosyl-DNA phosphodiesterase 1 (TDP1): qHTS in cells in absence of CPT; Potency, µM (doses to about 46.2 µM), for inactives: top-dose activity change, negative = growth inhibition, actives largely listed as inhibitors; DT40 Tdp1-/- hTDP1 cells, no CPT, ATP luminescence, 48 h; 420,000 tested, 15% active; AID 686978, 2013; also: potency is read from the fitted curve at half-maximal effect; nearly all actives have a fitted effect of over 55% in size
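Chicken DT40 Tdp1-/- cells stably complemented with human TDP1 were seeded at 400 cells/well with DMSO in place of 20 nM camptothecin. After compound pinning, cells grew at least 48 hr at 37 °C; viability read by CellTiter-Glo luminescence.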
TDP1 cell CPT: DT40-hTDP1 cell growth loss with CPT; chicken DT40 Tdp1-/-;hTDP1 cells + 20 nM CPT, ATP luminescence, 48 h; Potency, µM (highest dose often 46.2 µM), for inactives: at the top dose activity change, negative = growth inhibition, usual class: inhibitors; 420,000 tested, 12% active; AID 686979; also: potency is read from the fitted curve at half-maximal effect; nearly all actives have a fitted effect of over 55% in size
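Chicken DT40 Tdp1-/- cells complemented with human TDP1, 400 cells/well, exposed to compounds plus 20 nM camptothecin for at least 48 h at 37 C; viability read as ATP content by CellTiter-Glo luminescence.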
HT1080 IDH1KD tx: toxicity to HT-1080 IDH1 knockdown cells (counter line). HT-1080 IDH1 knockdown viability, ATP luminescence, 48 h. Potency, µM (titrated, usually from 46.1 µM), for inactives: at the highest dose activity, negative = toxicity, hits mostly cytotoxic. 360,000 tested, 2% active. AID 686971;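 also: potency is read from the fitted curve at half-maximal effect; 0% = DMSO wells and -100% = cell-free medium wells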
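In this qHTS, HT-1080 cells depleted of IDH1 are exposed for 48 h at 37 °C to compound titrations. Toxicity is scored from CellTiter-Glo luminescence, with DMSO as full viability and medium alone as none.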
HT1080-NT tox: kills 2HG-producing HT-1080-NT fibrosarcoma cells | 360,000 tested, 1.6% active | HT-1080-NT fibrosarcoma viability, CellTiter-Glo ATP luminescence, 48 h | AID 686970 | Potency, µM (titrated, usually from 46.1 µM), for inactives: at the top dose activity, negative = less viability, usual class: cytotoxic;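 also: NT is the 2HG producing partner of a matched IDH1 knockdown line; potency is read from the fitted curve at half-maximal effect; 0% = DMSO-treated cells and -100% = media-only wells without cells; nearly all actives have a fitted effect of over 55% in size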
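Read-out is CellTiter-Glo luminescence after 10 minutes at room temperature, following 48 hours' compound treatment of HT-1080-NT cells (750 cells/well, RPMI, 5% FBS, 37 degrees C).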
Numbers without * were called inactive; ? = inconclusive; · = not tested or not shown. Shown are actives, neighbours in structure and some others; about 19% of the full set was active somewhere. Unless noted, calls follow the shape of the dose curve; as a rule, active = well fitted curve in the direction sought with a large enough effect; inconclusive = small, poorly fitted or top-dose-only effect, or another doubt; inactive = no such curve, though single readings can be large; an effect the other way counts as inactive or inconclusive. Unless noted, % is scaled to controls: 0 for no effect and ±100 for the full control effect.

SMILES	IL-1B inflam inh	TDP1 cell noCPT	TDP1 cell CPT	HT1080 IDH1KD tx	HT1080-NT tox
O=C(NC(=S)N(CC1CCC1)CC1CCCO1)c1cccc([N+](=O)[O-])c1 (configuration not stated)	20.6	?	?	-9.8%	1.6%
COc1cc2c(cc1OC)C(COc1ccc(C(C)C)cc1)NCC2 (configuration not stated)	-20.4	16.4µM*	?	-6.4%	-10.8%
CC(=O)N1CCc2cc(Br)cc(S(=O)(=O)N3CCCCCC3)c21	-7.4	-14.8%	-19.3%	0.0%	-8.6%
O=[N+]([O-])/C(Cl)=C(/NCCO)C(Cl)=C(Cl)Cl	23.6	-0.5%	-3.9%	0.4%	-2.1%
CC(=O)c1c(C)oc2ccc(N(C(=O)Oc3ccccc3)S(=O)(=O)c3ccccc3)cc12	·	10.3µM*	?	·	·
CC(NC(=O)CC(c1ccccc1)c1cc(Cl)ccc1O)c1ccccc1 (configuration not stated)	?	20.6µM*	14.6µM*	?	-14.9%
COc1ccc(CNC(=O)c2cc(S(=O)(=O)N3CCCCC3)ccc2Cl)cc1OC	-9.4	18.4µM*	?	-18.2%	9.2µM*
COc1ccc(-c2cn(-c3ccc(C)c(Cl)c3)c(=S)[nH]2)cc1OC	?	?	?	-15.6%	-9.8%
O=C(Nc1ccc2c(c1)OCO2)C1CCCCN1S(=O)(=O)c1ccccc1 (configuration not stated)	1.3	?	?	-3.1%	0.7%
C/C(=N/NS(=O)(=O)c1cccc([N+](=O)[O-])c1)c1ccncc1	-6.5	?	?	0.1%	23.5%
CCOC(=O)C1CCCN(Cc2cccc(Oc3ccccc3)c2)C1 (configuration not stated)	1.7	-17.6%	?	4.6%	6.5%
CC1C(=O)N(Cc2ccccc2F)c2ccccc2N1C(=O)c1c(F)cccc1F (configuration not stated)	?	18.4µM*	18.4µM*	-13.0%	-0.6%
CC(=O)c1ccccc1NC(=O)c1ccc2c(c1)NC(=O)C(C)S2 (configuration not stated)	-6.1	?	20.6µM*	-8.2%	-29.5%
Cc1ccc(C)c(N2CCN(S(=O)(=O)c3c(C)noc3/C=C/N(C)C)CC2)c1	-16.1	18.4µM*	?	5.3%	-7.0%
